# In ChEMBL document CHEMBL3988442, “University of Dundee, Small-Polar-MMV Screening Library” (2021):
# The campaign covered roughly 48,000 compounds. About 13,000 (27%) showed an effect of 50% or more. This is one part of the list.
# Test system: Wolbachia pipientis
# Assay: Anti-Wolbachia Cell-Based Screen
# Format: functional
# Set-up: scale not given: in the data most compounds retested in dose-response had high values
# Conditions: 5 µM
row,SMILES,Percent Effect
1,O=C(NC1CC1)[C@H]1C[C@H]2OCC[C@H]2N(CC2CCOCC2)C1.O=C(O)C(F)(F)F,0.97%
2,Cn1cccc(NC(=O)NCc2cccc(CO)c2)c1=O,-1.059%
3,O=C1[C@H]2CN(S(=O)(=O)C3CC3)C[C@H]2CN1CC1CC1,100.8%
4,O=C(O)C(F)(F)F.O=C(O)C(F)(F)F.c1cc(CN2CCCn3cnc(COCC4CC4)c3C2)ccn1,-1.984%
5,Cc1cnc(C(=O)N2CCC3(CCN(Cc4ccccn4)C3=O)C2)cn1.O=C(O)C(F)(F)F (stereo not drawn),102.4%
6,CNc1nc(C2CCCN2C(C)=O)nc2c1CN(CCO)CC2.O=CO (stereo not drawn),123.3%
7,CCOC(=O)[C@@H]1[C@@H](O)C(=O)N(C)C12CCN(C(=O)OC)CC2,81.26%
8,Cc1nccc(N2CCC(=O)N(Cc3ccc(F)cc3)C(C(C)C)C2)n1 (stereo not drawn),-4.712%
9,Cc1csc(CN2CC[C@H]3O[C@H](C(=O)Nc4cccnc4)CC[C@H]32)n1.O=C(O)C(F)(F)F.O=C(O)C(F)(F)F,273.2%
10,O=C(O)C(F)(F)F.O=C(O)C(F)(F)F.O=C(O)C(F)(F)F.c1ccc(Cn2cc3c(n2)C(CNCc2ccco2)OCC3)nc1 (stereo not drawn),-0.4855%
11,Cl.NCCCNS(=O)(=O)Cc1ccc(Br)cc1,-40.39%
12,CN(C)CCn1c2c(ccc1=O)CC(NC(=O)NC1CCCC1)CC2.O=C(O)C(F)(F)F (stereo not drawn),92.43%
13,CCCN1CCc2[nH]cnc2C12CCN(C(=O)Cn1ccnc1C)CC2,-4.185%
14,Cc1nnc(SCc2ccccn2)s1,113.6%
15,COCc1noc(-c2ccc(N3CCCCC3COC)nc2)n1 (stereo not drawn),2.136%
16,Cc1nc(C2CCCN(C(=O)c3ccc(OCC4CC4)nc3)C2)no1 (stereo not drawn),97.67%
17,O=C(NCc1cccc(N2CC=CC2)c1)NC1CC1,1.832%
18,CC(NC(=O)NCCCn1cccn1)c1cccnc1 (stereo not drawn),14.81%
19,Cc1nc(C)n(CC2CCCN2Cc2nc3ccccc3n2C)n1 (stereo not drawn),1.241%
20,Cc1oc(-c2nc(C#N)c(N(C)C)o2)cc1S(=O)(=O)N1CCCC1,17.91%
21,CCCc1n[nH]cc1C(=O)N1CCCC(c2nccn2CC2CC2)C1 (stereo not drawn),2.109%
22,CCn1ncc2c1C(COC)CN(Cc1ccc(C)o1)C2 (stereo not drawn),99.39%
23,Cc1cnn(CC2CCCN2c2ccc(C#N)cn2)c1 (stereo not drawn),16.4%
24,CCn1c(CN2CCCC2)nnc1C1CCN(S(=O)(=O)CC)CC1,6.34%
25,CC1=N[C@@]2(CC[C@@H]3CN(C(=O)NC(C)C)C[C@@H]32)C(=O)N1CC1CC1,1.3%

row,SMILES,Percent Effect
1,CCOCCCC(=O)Nc1cc(C(N)=O)ccc1N1CCCCC1,2.668%
2,O=C(NC[C@H]1OC[C@@H](NC2COC2)[C@@H]1O)Nc1ccccc1,4.366%
3,Cc1cc2[nH]c(CN3CCOC(C(F)(F)F)C3)cc(=O)n2n1 (stereo not drawn),-6.733%
4,CNC(=O)c1cccc(CN2CCN(C3=NCC(C)(C)S3)CC2)c1,103.7%
5,Cc1ccc(CS(=O)(=O)N2CC[C@H]3[C@H]2CCN3C)cc1,6.881%
6,CN(Cc1csc(-c2ccccc2)n1)C(=O)CCNS(C)(=O)=O,-10.81%
7,CC(C)N1CC[C@H]2[C@H](C[C@@H](Cn3cccn3)N2c2nccs2)C1.O=C(O)C(F)(F)F.O=C(O)C(F)(F)F.O=C(O)C(F)(F)F,108.8%
8,CN(C)C(=O)N1CCN(C(=O)c2cccc(Cl)c2)CC2(CNC(=O)C2)C1 (stereo not drawn),-8.821%
9,CC1c2ncc(COCC3CC3)n2CCN1S(=O)(=O)N(C)C (stereo not drawn),-6.883%
10,CCc1nnc(CN(C)CC2CCCCC2)o1,93.73%
11,CN(C)C(=O)COC[C@@]12CCC[C@@H]1CN(C1CCC1)C2.O=C(O)C(F)(F)F,4.654%
12,O=C(c1ccc2c(c1)OCO2)N1C[C@H](OCC2CC2)[C@H]2COC[C@H]21,-18.04%
13,CCc1cnc(N2CCOC(CCOC)C2)nc1 (stereo not drawn),-10.95%
14,C=C(C)COCCNC(=O)Nc1cccc(Cn2nc(C)nc2C)c1,-4.389%
15,CNC(=O)[C@@]12CCO[C@@H]1CCN(Cc1cccc(C)c1)C2.O=C(O)C(F)(F)F,5.352%
16,CC(C)N(Cc1cnn(C)c1)C(=O)c1ccnc(N(C)C)c1,14.77%
17,CCOC(=O)CCNC(=O)N1CCOC(Cc2cccc(OC)c2)C1 (stereo not drawn),-8.536%
18,CCNC(=O)N1C[C@@H]2OCC(=O)N(C(C)C)[C@@H]2C1,-6.666%
19,CC(C)(C)c1n[nH]c(C2CN(C(=O)c3cnc[nH]3)CCO2)n1 (stereo not drawn),97.58%
20,CNC(=O)[C@@]12CCC3(CCN(S(C)(=O)=O)CC3)[C@@H]1CN(C(C)=O)C2,110.1%
21,CN(C)C(=O)N1C[C@@H]2CC[C@H](C1)N(Cc1ccc3nsnc3c1)C2,-1.823%
22,c1ccc(-c2cnc(CN3CCCC3Cn3cncn3)o2)cc1 (stereo not drawn),-9.309%
23,O=C(Cn1cccnc1=O)NC(Cc1cccs1)c1ccccn1 (stereo not drawn),-8.701%
24,CC(C)SCCNC(=O)c1cccc2ccnn12,5.28%
25,O=C1C(N2CCN(c3ccc(O)cc3)CC2)CCN1C1CCOCC1 (stereo not drawn),-11.86%

row,SMILES,Percent Effect
1,COc1cccc(CN2CCC3(CCN(c4ncc(C)cn4)C3)C2=O)c1 (stereo not drawn),-10.16%
2,COCCNc1nc2c(c(NCC3CCOC3)n1)CCNCC2 (stereo not drawn),0.8355%
3,CCSc1ccccc1C(=O)NCCN1CCC(c2cccs2)CC1,153.4%
4,CCC(=O)N1CCCC1c1nccnc1Nc1nc(C)cc(C)n1 (stereo not drawn),4.912%
5,CN(Cc1ccoc1)C(=O)C1(Oc2ccc(Cl)cc2)CCNCC1,7.031%
6,Cc1cc(C)c2c(c1)C(NC(=O)CSCc1ccncc1)CCO2 (stereo not drawn),0.01106%
7,CC(C)CS(=O)(=O)CCNC(=O)Nc1cccc2ncccc12,3.388%
8,O=C(C(O)c1ccccc1Cl)N1CCCN(Cc2cccnc2)CC1 (stereo not drawn),-0.1768%
9,CS(=O)(=O)N[C@H]1CCO[C@]2(CCN(CC3CCOCC3)C2)C1.O=C(O)C(F)(F)F,0.7443%
10,CCCC(NC(=O)c1cc(C2CC2)[nH]n1)c1nnc2ccccn12 (stereo not drawn),4.911%
11,NC(=O)CN1CCC(NC(=O)N2CCCC2c2ccncc2)CC1 (stereo not drawn),-10.76%
12,CC1CCN(C(=O)C2CCCN(C(=O)Nc3ccccn3)C2)CC1 (stereo not drawn),-1.039%
13,O=S(=O)(C1CC1)N1CC[C@]2(C[C@@H](OCC3CCOCC3)CO2)C1,-13.41%
14,COCCN1C(=O)CC[C@@H]2[C@H]1CCN2C(=O)C1CCOCC1,5.34%
15,CN(C)CCn1cc(NC(=O)NC(C)(C)c2nccs2)cn1,-14.78%
16,CCCc1noc(CN2CCCC2c2ccsc2)n1 (stereo not drawn),1.014%
17,CC(=O)NCC(=O)N1CCc2c(CNc3ncccn3)cncc2C1.Cl,-3.566%
18,O=C(Nc1c(F)cccc1Oc1ccccc1)C1CCS(=O)(=O)C1 (stereo not drawn),2.058%
19,Cc1cccc(CN2CCCCC2c2n[nH]cc2-c2cc(C)no2)c1.Cl (stereo not drawn),91.3%
20,O=C1NC[C@@]2(C(=O)O)CN(Cc3cccc(C(F)(F)F)c3)C[C@@H]12,-16.76%
21,Cc1cc(C2CCCN2C(=O)NCc2cccnc2OC(C)C)on1 (stereo not drawn),10.48%
22,COCC(=O)NCc1ccc(-c2ccccc2C(=O)O)cn1,123.3614%
23,CC(C)N1CCC(N2CCC(C(=O)N(C)C)CC2)CC1.O=C(O)C(F)(F)F.O=C(O)C(F)(F)F,105.3%
24,COc1ccc(CN2CCC3(CC2)CC(CC(=O)NC(C)C)CO3)cc1.O=C(O)C(F)(F)F (stereo not drawn),102.4%
25,CCS(=O)(=O)N1C[C@H]2CN(CC3CC3)C(=O)[C@H]2C1,114.7%

row,SMILES,Percent Effect
1,CO[C@@H]1CN(S(=O)(=O)c2cn(C)cn2)[C@@H]2CCCO[C@@H]21.O=C(O)C(F)(F)F,7.147%
2,O=C(CC1CCCC1)N1CC[C@H]2[C@H]1CCN2c1nncs1.O=C(O)C(F)(F)F,10.49%
3,COc1ccc(/C=C/CN2CCC3(C2)CN(C)C(=O)O3)cc1 (stereo not drawn),-32.82%
4,COCCn1cnc(-c2nc(C(=O)N3CCOCC3)c3ccccn23)c1,-9.685%
5,CCN1CCC(N2CCC(C(=O)N(C)C)CC2)CC1.O=C(O)C(F)(F)F.O=C(O)C(F)(F)F,104.7%
6,CN(C1CCCC1)C(C)(C)C(=O)NCCNC(N)=O,-0.4481%
7,Cc1nn(C)c(C)c1C(=O)N1CCN(C(=O)CCC2CCCCC2)CC1,-21.72%
8,Cc1ccc(=O)n(CC2(O)CCN(Cc3ccoc3)CC2)n1,91.7%
9,Cc1cnn(CC2CCCN2C(=O)CCc2ccc3c(c2)OCO3)c1 (stereo not drawn),126.1%
10,Cc1nnc(CN2CCCC(c3cc(C(N)=O)[nH]n3)C2)o1 (stereo not drawn),-6.189%
11,Cc1cn2c(n1)CCC(NC(=O)CCn1ccnn1)C2 (stereo not drawn),-2.127%
12,CNC(=O)[C@@H]1COC[C@H]2CN(C(=O)c3ccc(C)c(F)c3)C[C@H]21,1.789%
13,O=C(NC[C@H]1O[C@H](Cc2cc(-c3ccccn3)on2)CC[C@@H]1O)C1CC1,-6.652%
14,COc1ccc(C(=O)N2CC[C@](C)(O)[C@H](C)C2)cc1N1CCOCC1,0.3479%
15,CCN(CC)c1ncccc1CNC(=O)c1cnn(CC)c1,-6.3%
16,CCS(=O)(=O)c1ccc2oc([C@H]3CCN(Cc4cccnc4)C3)nc2c1,-5.049%
17,CC(=O)N(Cc1noc(C)n1)C1CCN(Cc2ccccn2)C1 (stereo not drawn),104.4%
18,CN(CC1CC1)c1ccc2ccc(C(=O)NC3CCCCC3)cn12,118%
19,CCCc1noc(CNC2CCCN(Cc3noc(C4CC4)n3)C2)n1 (stereo not drawn),116.1%
20,CN(C)C(=O)N1CC[C@@H](c2ccc3ccccc3c2)[C@H](O)C1,2.148%
21,CCNc1cc2c(nn1)CCN(C(=O)Cc1noc3ccccc13)C2,2.376%
22,CCCOC(C)C(=O)NCc1cc2n(n1)CCCN(C1CCCCC1)C2 (stereo not drawn),111%
23,CCOc1cc(NC(=O)NCCn2cnnc2CC)ccc1C,-0.5638%
